Tests used:
Settings in all cases: concentration: 1 μM,replicates: in singlicate; n = 1
[1] = tested on: FGFR1
[2] = tested on: FGFR2
[3] = tested on: FGFR3
[4] = tested on: FGFR4
[5] = tested on: FGR
[6] = tested on: FLT1
[7] = tested on: FLT3-autoinhibited
[8] = tested on: FLT3
[9] = tested on: FLT4
[10] = tested on: FRK
[11] = tested on: FYN
[12] = tested on: GAK
[13] = tested on: T1, GCN2(Kin.Dom.2,S808G)
T1 construct: gene EIF2AK4

[14] = tested on: GRK1
[15] = tested on: T2, GRK2
T2 construct: gene ADRBK1

[16] = tested on: T3, GRK3
T3 construct: gene ADRBK2

[17] = tested on: GRK4
[18] = tested on: GRK7
[19] = tested on: GSK3A
[20] = tested on: GSK3B
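Further: KINOMEscan kinase panel screen.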

Compound | %Inh [1] [%] | %Inh [2] [%] | %Inh [3] [%] | %Inh [4] [%] | %Inh [5] [%] | %Inh [6] [%] | %Inh [7] [%] | %Inh [8] [%] | %Inh [9] [%] | %Inh [10] [%] | %Inh [11] [%] | %Inh [12] [%] | %Inh [13] [%] | %Inh [14] [%] | %Inh [15] [%] | %Inh [16] [%] | %Inh [17] [%] | %Inh [18] [%] | %Inh [19] [%] | %Inh [20] [%]
Cc1cc2cn[nH]c2cc1-c1cccc2c(N)c(C(N)=O)nnc12 | 35 | 0 | 0 | 0 | 50 | 0 | 19 | 10 | 2 | 31 | 20 | 34 | 0 | 23 | 1 | 27 | 28 | 0 | 0 | 23
CN(C)CC(O)COc1ccc(Nc2nccc(-c3cnn4nc(N5CCOCC5)ccc34)n2)cc1 (centres unmarked) [GW767488] | 2 | 6 | 3 | 1 | 93.5 | 11 | 40 | 58 | 24 | 0 | 15 | 75 | 56 | 23 | 0 | 0 | 81 | 37 | 4 | 61
NC(=O)c1cc(-c2ccccc2)cc2c(C3CCNCC3)c[nH]c12 [GSK301362] | 32 | 19 | 3 | 9 | 14 | 37 | 25 | 47 | 12 | 2 | 21 | 15 | 38 | 0 | 0 | 0 | 2 | 0 | 0 | 14
Cc1n[nH]c2ccc(-c3cc(OC[C@@H](N)Cc4ccccc4)cnc3-c3ccoc3)cc12.O=C(O)C(F)(F)F.O=C(O)C(F)(F)F [GSK507358] | 0 | 0 | 0 | 0 | 45 | 2 | 0 | 0 | 5 | 0 | 12 | 82 | 0 | 0 | 0 | 21 | 34 | 0 | 80 | 49
Cl.Cl.NC[C@H](CC1CCCCC1)NC(=O)c1cc(Br)c(-c2ccnc3[nH]ccc23)s1 [GSK1581427] | 35 | 18 | 13 | 16 | 33 | 39 | 8 | 68 | 22 | 19 | 25 | 71 | 0 | 90.2 | 0 | 44 | 88 | 90 | 0 | 13
CC(C)Nc1cc(-c2ccc3c(N)n[nH]c3c2)nc(N)n1 [GSK2221681] | 20 | 0 | 5 | 5 | 3 | 18 | 0 | 0 | 14 | 3 | 33 | 0 | 0 | 0 | 0 | 0 | 34 | 0 | 0 | 4
CN(C)CCOc1ccc(-c2cc(-c3c[nH]nc3-c3ccccn3)ccn2)cc1 [GW835314] | 47 | 17 | 31 | 8 | 7 | 0 | 35 | 59 | 11 | 10 | 15 | 75 | 0 | 17 | 0 | 12 | 3 | 0 | 0 | 7
C[C@H]1Oc2cc(cnc2N)-c2c(nn(C)c2C#N)CN(C)C(=O)c2ccc(F)cc21 | 12 | 26 | 0 | 0 | 33 | 0 | 0 | 26 | 0 | 92 | 19 | 25 | 0 | 95.8 | 2 | 0 | 0 | 94.3 | 21 | 0
Cl.Cl.NC[C@H](Cc1ccc(C(F)(F)F)cc1)NC(=O)c1cc(Br)c(-c2ccnc3[nH]ccc23)s1 [GSK1487252] | 14 | 17 | 24 | 57 | 31 | 62 | 23 | 63 | 54 | 15 | 15 | 0 | 4 | 93.7 | 35 | 75 | 8 | 95.3 | 0 | 18
CCn1c(-c2nonc2N)nc2c(C#CC(C)(C)O)nc(OCCN)cc21.Cl.Cl [GSK902056] | 0 | 100 | 7 | 0 | 30 | 16 | 0 | 0 | 0 | 6 | 0 | 9 | 9 | 19 | 0 | 39 | 14 | 0 | 63 | 36
O=C(NCCCN1CCOC1=O)c1cnc(NCc2cc(Cl)ccc2Cl)nc1NC1CCCC1 | 10 | 24 | 19 | 13 | 29 | 6 | 0 | 21 | 5 | 18 | 12 | 4 | 29 | 22 | 0 | 0 | 2 | 0 | 10 | 0
Cl.Oc1cc(-c2nc(-c3ccccc3)[nH]c2-c2ccncc2)ccc1Cl [SB-386023] | 6 | 2 | 0 | 0 | 56 | 2 | 0 | 12 | 8 | 73 | 40 | 43 | 20 | 2 | 0 | 0 | 20 | 7 | 17 | 40
CNC(=O)c1ccccc1Sc1ccc2c(/C=C/c3ccccn3)n[nH]c2c1 |  | 86 | 81 | 12 | 85 | 99.6 | 15 | 0 | 100 | 0 | 14 | 10 | 0 | 25 | 22 | 44 | 11 | 0 | 0 | 9
CCN(CC)CCOc1ccc(Nc2ncc3cc(-c4c(Cl)cccc4Cl)c(=O)n(C)c3n2)cc1 [SB-601273] | 99.9 | 100 | 100 | 97.9 | 100 | 99 | 65 | 98.7 | 95.8 | 100 | 100 | 97 | 100 | 6 | 29 | 57 | 0 | 0 | 17 | 0
C[C@@H](Oc1cc(-c2cnn(C3CCNCC3)c2)cnc1N)c1c(Cl)ccc(F)c1Cl | 22 | 0 | 24 | 0 | 46 | 28 | 31 | 40 | 4 | 36 | 15 | 2 | 0 | 15 | 16 | 0 | 10 | 0 | 68 | 36
C[C@@H]1CCN(C(=O)CC#N)C[C@@H]1N(C)c1ncnc2[nH]ccc12 | 0 | 0 | 0 | 0 | 1 | 0 | 0 | 0 | 0 | 0 | 8 | 19 | 0 | 15 | 0 | 0 | 0 | 25 | 0 | 0
Cc1ccc2c(-c3ccncc3)c(-c3ccc(F)cc3)nn2c1.Cl [GW461484] | 14 | 12 | 4 | 4 | 0 | 5 | 0 | 37 | 0 | 20 | 26 | 84 | 28 | 0 | 0 | 0 | 0 | 66 | 26 | 16
COc1ccc(C[C@@H](CN)NC(=O)c2cc(Br)c(-c3ccnc4[nH]ccc34)s2)cc1.Cl.Cl [GSK1389063] | 95.8 | 83 | 69 | 93.2 | 53 | 82 | 42 | 98 | 73 | 29 | 0 | 56 | 40 | 99.8 | 67 | 96 | 39 | 98.8 | 0 | 8
O=C(NCCNc1ccnc(NCc2ccc(F)cc2)n1)c1cc2ccccc2s1 [GSK1379944] | 6 | 10 | 20 | 79 | 29 | 27 | 0 | 0 | 1 | 15 | 17 | 33 | 6 | 0 | 0 | 34 | 0 | 0 | 6 | 78
Cc1ccc(-n2nc(C(C)(C)C)cc2NC(=O)Nc2ccc(OCCN3CCOCC3)c3ccccc23)cc1 [GW839464] |  | 2 | 0 | 0 |  | 67 | 0 | 29 | 58 | 48 | 0 | 0 | 0 | 0 | 5 | 0 | 16 | 0 | 29 | 0
C=CC(=O)Nc1cc2c(Nc3ccc(F)c(Cl)c3)ncnc2cc1OCCCN1CCOCC1 [GW781483] | 0 | 0 | 0 | 0 | 14 | 15 | 2 | 27 | 0 | 30 | 0 | 66 |  | 0 | 19 | 3 | 39 | 0 | 0 | 0
Nc1nc(Nc2ccccc2)cc(-c2ccc3c(N)n[nH]c3c2)n1 [GSK2225749] | 17 | 10 | 18 | 0 | 0 | 10 | 19 | 2 | 9 | 0 | 12 | 63 | 0 | 0 | 74 | 0 | 73 | 0 | 0 | 0
Cl.Cl.Nc1nc(-c2ccc3c(N)n[nH]c3c2)cc(N2CCCC(NC(=O)c3ccccc3)C2)n1 (centres unmarked) [GSK2286775] | 0 | 0 | 11 | 0 | 8 | 16 | 2 | 0 | 0 | 0 | 34 | 2 | 0 | 0 | 0 | 19 | 55 | 0 | 0 | 15
Cc1occc1-c1nc(N)c(OC[C@@H](N)Cc2c[nH]c3ccccc23)cc1-c1cc2c(C)n[nH]c2cn1 [GSK1660450] | 49 | 4 | 0 | 0 | 91.6 | 31 | 0 | 0 | 25 | 75 | 87 | 87 | 0 | 74 | 0 | 0 | 49 | 87 | 95.7 | 97.9
CCN(CC)CCCCNc1ncc2cc(-c3c(Cl)cccc3Cl)c(NC(=O)NC(C)(C)C)nc2n1 | 98.6 | 96.4 | 95.5 | 28 | 90.3 | 99 | 24 | 98.1 | 83 | 96.2 | 87 | 42 | 53 | 12 | 22 | 28 | 7 | 0 | 0 | 26
Cc1cc(C(=O)Nc2ccc(Oc3ccc4nc(NC(=O)C5CC5)cn4n3)cc2)nn1-c1ccccc1 | 21 | 28 | 7 | 13 | 59 | 88 | 18 | 97.5 | 94 | 0 | 13 | 6 | 0 | 0 | 0 | 0 | 6 | 0 | 0 | 0
CC(C)N1C(=O)Cc2cc(Nc3ncc(C(F)(F)F)c(NCc4cccc(S(C)(=O)=O)c4)n3)ccc21 | 38 | 52 | 43 | 16 | 5 | 62 | 57 | 97.6 | 89 | 0 | 4 | 14 | 17 | 25 | 0 | 4 | 28 | 10 | 47 | 0

Source: PMC5540273 (PLoS ONE, 2017)
